Screening data (PubChem BioAssay)
Mot1-301 SUMO: inhibitors of SUMOylation pathway: yeast Mot1-301 growth rescue; S. cerevisiae Mot1-301 growth rescue, ATP luminescence, 38.5C; percent above DMSO median, 100 means doubled; growth rescue, % at 18.8 µM; 320,000 compounds, 1% hits; AID 2716;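 active = every valid replicate shows activation above 250% relative to neutral control wells; inactive = the rest, any valid replicate at or below 250%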;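 also: OY570 slx delta 5 strain wells were the positive control but not used for scaling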
HIF activator: HIF pathway transcriptional activation. activation, % at 7.5 µM (by protocol). U2OS HRE-luciferase reporter, luminescence; normalized: DMSO 0%, desferrioxamine 100%. 300,000 compounds, 0.32% hits;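 active = mean activation of at least 10% of the iron chelator positive control signal, with at least half of replicates also reaching 10%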
M18AAP inhibitor: PfM18AAP enzyme inhibition. recombinant PfM18AAP, H-Glu-NHMec fluorogenic cleavage. inhibition, % at 7.35 µM. 290,000 compounds, 1.2% hits. AID 1822;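 active = inhibition above the campaign mean inhibition over all tested compounds plus 3 SD, cut at about 28% in these data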;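 also: 0% = plate median of test compound wells and 100% = 2 mM ZnCl2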
ALR inh: human ALR oxidase inhibition via reduced H2O2; P55789; purified ALR, DTT oxidation, H2O2 HRP-luminol luminescence; inhibition, % (test concentration not listed); 290,000 compounds, 3.8% hits;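 active = mean replicate inhibition above about 79%, with every replicate also reaching it, limit read from the data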
Target sequence (P55789 whole entry, looked up): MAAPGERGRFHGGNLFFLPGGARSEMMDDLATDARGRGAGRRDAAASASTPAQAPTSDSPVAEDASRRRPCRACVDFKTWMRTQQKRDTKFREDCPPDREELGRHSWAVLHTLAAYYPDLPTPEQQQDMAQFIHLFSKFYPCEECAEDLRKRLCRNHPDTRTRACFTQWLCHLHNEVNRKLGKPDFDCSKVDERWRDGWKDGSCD
The depositor's hits bear a star. This is a sample that favours compounds with a hit; in the whole collection about 5.3% have one here.

Screening CCOC(=O)N1CCN(C(=O)COc2ccc(S(=O)(=O)NCC(C)C)cc2C)CC1 returned Mot1-301 SUMO -12, HIF activator 0, M18AAP inhibitor -12 and ALR inh -11.
`CSc1nccn1CC(=O)Nc1ccc(F)cc1` gave Mot1-301 SUMO -14, HIF activator 0, M18AAP inhibitor 4 and ALR inh 98*.
Screening O=C(NC(=O)N1CCN(c2ccc([N+](=O)[O-])cn2)CC1)c1c(Cl)cccc1Cl returned Mot1-301 SUMO -12, HIF activator 0, M18AAP inhibitor 6 and ALR inh -3.
Screening CCCCCCC1CCC(c2nc(-c3ccncc3)no2)CC1 (configuration not stated) returned Mot1-301 SUMO -9, HIF activator 35*, M18AAP inhibitor -9 and ALR inh -13.
`COc1ccc2c3c([nH]c2c1)C(C)N(C(C)=O)CC3` (configuration not stated) gave Mot1-301 SUMO -19, HIF activator 0, M18AAP inhibitor 5 and ALR inh 97*.
Cc1nn(C)c(Oc2ccc(Cl)cc2)c1C(=O)Nc1ccc(F)cc1F was read as Mot1-301 SUMO 312*, HIF activator 0, M18AAP inhibitor -1 and ALR inh -5.
For c1ccc(-c2cnnc(SCc3cn4cccnc4n3)n2)cc1 the results were Mot1-301 SUMO 3, HIF activator 0, M18AAP inhibitor -10 and ALR inh 19.
`Cc1ccc(-n2ccnc(SCC(=O)NC3CCCC3)c2=O)cc1F` gave Mot1-301 SUMO 4, HIF activator 0 and ALR inh 94*.
For CC1(C)CC(=O)C2=C(C1)Nc1ccccc1[S@]2=O the results were Mot1-301 SUMO -3, HIF activator 0 and M18AAP inhibitor -8.
Cc1cccc(/C=N/n2c(-c3ccccn3)n[nH]c2=S)c1 was read as Mot1-301 SUMO -2, HIF activator 0, M18AAP inhibitor 5 and ALR inh 95*.
Screening Clc1cnc(N/N=C/c2ccncc2)c(Cl)c1 returned Mot1-301 SUMO 46, HIF activator 0, M18AAP inhibitor 10 and ALR inh 5.
Screening Cn1c(SCC(=O)NCC2CCCO2)ncc(C(=O)Nc2ccccc2)c1=O (configuration not stated) returned Mot1-301 SUMO 418*, HIF activator 4 and ALR inh 53.
Screening COc1ccc(/C=N/NC(=O)c2cc[n+]([O-])cc2)cc1O returned Mot1-301 SUMO 5, HIF activator 0, M18AAP inhibitor 3 and ALR inh 99*.
For NC(=NCCc1ccccc1)NS(=O)(=O)c1ccccc1 the results were Mot1-301 SUMO -1, HIF activator 0, M18AAP inhibitor -10 and ALR inh -11.
For CC(=O)Nc1ccc(NC(=O)CSc2ccc3nnc(-c4ccccn4)n3n2)cc1 the results were Mot1-301 SUMO 179, HIF activator 0, M18AAP inhibitor 3 and ALR inh -4.
Screening Cc1c(Cl)cccc1N1C(=O)CC(NNC(=O)c2ccc3c(c2)OCO3)C1=O (configuration not stated) returned Mot1-301 SUMO 7.
`CC1(N2CCCCC2)C(=O)c2ccccc2C1=O` gave Mot1-301 SUMO 40, HIF activator 0, M18AAP inhibitor -5 and ALR inh -8.
O=C(Oc1coc(CSc2ncccn2)cc1=O)c1cccc([N+](=O)[O-])c1 was read as Mot1-301 SUMO 12, HIF activator 0, M18AAP inhibitor 8 and ALR inh 97*.
CCC(C)NC(=O)CSc1nnc(-c2cc(OC)c(OC)c(OC)c2)c(-c2cc(OC)c(OC)c(OC)c2)n1 (configuration not stated) was read as Mot1-301 SUMO 2, HIF activator 0, M18AAP inhibitor -6 and ALR inh -5.
CCN(CC)C(=O)Cn1c(=O)n(CCCCCC(=O)Nc2ccccc2)c(=O)c2sccc21 was read as Mot1-301 SUMO 3, HIF activator 1, M18AAP inhibitor 4 and ALR inh -1.
`CC(=O)Nc1ccc(N2C(=O)CSC2c2ccccc2)cc1` (configuration not stated) gave Mot1-301 SUMO -2, HIF activator 0, M18AAP inhibitor 2 and ALR inh 99*.
`Nc1ccc2c(c1)-c1ccccc1S(=O)(=O)N2` gave Mot1-301 SUMO 81, HIF activator 1, M18AAP inhibitor 19 and ALR inh 100*.
For CC1CCN(C(=S)c2ccc(N(C)C)cc2)CC1 the results were Mot1-301 SUMO -27, HIF activator 1, M18AAP inhibitor 4 and ALR inh 99*.
For Cc1nnc(NC(=O)CSc2ccc(-c3ccco3)nn2)s1 the results were Mot1-301 SUMO 11, HIF activator -1, M18AAP inhibitor 5 and ALR inh 97*.
`C=CCc1ccccc1OCC(O)CNC(=O)c1ccccc1C(=O)O` (configuration not stated) gave Mot1-301 SUMO -15, HIF activator 0, M18AAP inhibitor -14 and ALR inh 0.
